# Source: PubChem BioAssay (Tox21)
# Unmarked numbers belong to inactive results. Results filed as inconclusive are left out. Where a call stands in place of a potency, no number is given. Active and inactive are the calls of the source. Unless noted, the call rests on the fitted dose curve; in most records, active means well fitted curve in the direction sought with a large enough effect in the repeat runs; inconclusive means weak or mixed curves; inactive means no such curve, though single readings can be large; an effect the other way counts as inactive or inconclusive.
# How the values were obtained:
# [1] = qHTS assay to identify small molecule antagonists of the estrogen related receptor (ERR) signaling pathway from Tox21 library - cell viability counter screen (AID 1224834); further: nearly all actives have a fitted effect of over 30% in size
# Summary of the method: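 ERR reporter cells, 2,000 per well, rested 6 h, then exposed to compound in DMSO for 17.5 hours at 37 C. Viability read as fluorescence after 30 min with CellTiter-Fluor.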
# [2] = target: Luciferin 4-monooxygenase (Photinus pyralis) (UniProt P08659); experiment: qHTS assay to identify small molecule inhibitors of firefly luciferase (AID 1224835); further: nearly all actives have a fitted effect of over 25% in size
# Sequence of Luciferin 4-monooxygenase (Photinus pyralis) (P08659 whole entry, looked up): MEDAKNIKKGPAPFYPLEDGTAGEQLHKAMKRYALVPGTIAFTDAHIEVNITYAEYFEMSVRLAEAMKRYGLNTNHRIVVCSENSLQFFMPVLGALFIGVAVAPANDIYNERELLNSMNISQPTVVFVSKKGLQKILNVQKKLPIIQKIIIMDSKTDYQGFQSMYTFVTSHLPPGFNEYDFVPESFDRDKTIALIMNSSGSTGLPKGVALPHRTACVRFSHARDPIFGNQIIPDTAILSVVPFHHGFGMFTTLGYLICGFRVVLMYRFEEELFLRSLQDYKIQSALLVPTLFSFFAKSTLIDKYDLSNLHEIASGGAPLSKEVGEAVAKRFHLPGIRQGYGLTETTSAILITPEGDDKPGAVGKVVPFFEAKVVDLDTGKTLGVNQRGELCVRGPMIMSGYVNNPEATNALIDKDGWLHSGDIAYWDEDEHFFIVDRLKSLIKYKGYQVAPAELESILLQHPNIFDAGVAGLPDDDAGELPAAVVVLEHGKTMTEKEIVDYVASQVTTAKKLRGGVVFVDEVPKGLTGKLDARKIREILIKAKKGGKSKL
# Summary of the method: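 Inhibition of purified Photinus luciferase is measured by luminescence. Substrate levels (D-luciferin, ATP) sit at their KM values. Each compound is tested in a concentration series.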
# [3] = qHTS assay to identify small molecule agonists of the constitutive androstane receptor (CAR) signaling pathway - cell viability counter screen (AID 1224836); further: nearly all actives have a fitted effect of over 45% in size
# Summary of the method: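 Counter screen multiplexed with the CAR reporter readout: HepG2 cells co-transfected with hCAR and the CYP2B6-2.2kb construct receive a 15-concentration compound series and 0.75 uM PK11195 (final), then CellTiter-Fluor fluorescence is read after 23 h.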
# [4] = qHTS assay to identify small molecule antagonists of the constitutive androstane receptor (CAR) signaling pathway - cell viability counter screen (AID 1224837); further: nearly all actives have a fitted effect of over 45% in size
# Summary of the method: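 HepG2 cells stably carrying hCAR and CYP2B6-2.2kb reporter, stimulated with 50 nM CITCO and compounds at 15 concentrations for 23 h at 37 C. Viability measured by CellTiter-Fluor fluorescence.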
# [5] = target: Nuclear receptor subfamily 1 group I member 3 (Homo sapiens) (UniProt Q14994); experiment: qHTS assay to identify small molecule antagonists of the constitutive androstane receptor (CAR) signaling pathway (AID 1224838); further: nearly all actives have a fitted effect of over 40% in size
# Sequence of Nuclear receptor subfamily 1 group I member 3 (Homo sapiens) (Q14994 whole entry, looked up): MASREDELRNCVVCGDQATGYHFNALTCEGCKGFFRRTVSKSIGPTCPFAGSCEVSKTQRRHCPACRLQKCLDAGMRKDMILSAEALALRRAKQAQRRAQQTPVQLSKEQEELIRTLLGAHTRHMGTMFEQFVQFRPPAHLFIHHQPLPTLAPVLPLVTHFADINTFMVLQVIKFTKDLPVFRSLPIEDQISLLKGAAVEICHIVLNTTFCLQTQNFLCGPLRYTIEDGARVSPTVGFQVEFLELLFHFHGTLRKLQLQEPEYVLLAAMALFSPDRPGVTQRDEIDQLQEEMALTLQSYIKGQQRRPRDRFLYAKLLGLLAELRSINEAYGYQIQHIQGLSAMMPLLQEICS
# Summary of the method: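 HepG2 cells stably carrying hCAR and a CYP2B6-2.2kb luciferase reporter, seeded 4 hrs before compound (15 concentrations). Stimulated with 50 nM CITCO for 24 hr at 37 C. ONE-Glo luminescence read after 30 min at room temperature.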
# [6] = qHTS assay to identify small molecule antagonists of the estrogen related receptor signaling pathway with the pleiotropic PPARgamma coactivator (PGC) from Tox21 10K library - cell viability counter screen (AID 1224840; active means well fitted cell-killing curve with a large enough effect in the repeat runs, not every such curve was filed as active; further: nearly all actives have a fitted effect of over 40% in size)
# Summary of the method: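 PGC/ERR cells (2,000/well) plated 6 h, then compound-treated for 17.5 h at 37 C. Viability measured by CellTiter-Fluor fluorescence after 30 min at 37 C, multiplexed with the pathway assay.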
# [7] = target: Thyrotropin receptor (Homo sapiens) (UniProt P16473); experiment: qHTS assay to identify small molecule agonists of the thyroid stimulating hormone receptor (TSHR) signaling pathway (AID 1224843; calls by dose curve; further: nearly all actives have a fitted effect of over 45% in size)
# Sequence of Thyrotropin receptor (Homo sapiens) (P16473 whole entry, looked up): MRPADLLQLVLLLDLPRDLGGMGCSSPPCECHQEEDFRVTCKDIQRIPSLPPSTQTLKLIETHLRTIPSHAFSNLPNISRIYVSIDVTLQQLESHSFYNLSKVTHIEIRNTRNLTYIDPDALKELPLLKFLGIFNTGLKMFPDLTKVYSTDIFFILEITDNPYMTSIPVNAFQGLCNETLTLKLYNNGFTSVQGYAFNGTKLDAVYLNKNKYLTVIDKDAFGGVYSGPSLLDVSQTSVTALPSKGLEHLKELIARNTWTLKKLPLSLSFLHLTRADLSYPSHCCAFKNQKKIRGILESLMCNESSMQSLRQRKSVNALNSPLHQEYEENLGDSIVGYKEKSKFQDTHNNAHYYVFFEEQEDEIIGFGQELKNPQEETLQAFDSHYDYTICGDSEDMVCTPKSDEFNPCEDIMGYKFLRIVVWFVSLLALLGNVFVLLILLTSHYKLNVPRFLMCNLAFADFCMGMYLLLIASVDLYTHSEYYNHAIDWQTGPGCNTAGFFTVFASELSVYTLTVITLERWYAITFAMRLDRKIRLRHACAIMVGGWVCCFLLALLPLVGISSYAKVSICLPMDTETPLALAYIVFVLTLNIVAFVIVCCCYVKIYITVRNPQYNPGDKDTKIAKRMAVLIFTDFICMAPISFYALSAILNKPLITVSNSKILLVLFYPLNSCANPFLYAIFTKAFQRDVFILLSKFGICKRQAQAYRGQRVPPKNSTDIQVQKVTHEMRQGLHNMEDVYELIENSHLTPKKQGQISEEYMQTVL
# Summary of the method: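 Screening of the Tox21 10K collection used HEK293 cells engineered with TSHR at 800 cells per well. After a 30-min room-temperature compound exposure, HTRF cAMP reagents were added and fluorescence recorded 1 h later.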
# [8] = qHTS assay to identify small molecule agonists of the hypoxia (HIF-1) signaling pathway - cell viability counter screen (AID 1224844; calls by dose curve; further: nearly all actives have a fitted effect of over 50% in size)
# Summary of the method: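 HRE-bla ME-180 cells, 2,000/well in 0.5% dialyzed FBS medium, treated 17 h at 37C with compounds. Viability read in the same wells as the bla reporter, by CellTiter-Glo luminescence after 30 min at room temperature.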
# [9] = qHTS assay to identify small molecule agonists of H2AX (AID 1224845; active means well fitted activation curve with a large enough effect in the signal ratio in the repeat runs, not every such curve was filed as active; the % refers to the signal ratio)
# Summary of the method: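 Phospho-H2AX Ser139 measured by HTRF (ex 320 nm; em 665 and 620 nm) after 24 hr antibody incubation. Compounds, 15 concentrations, 0.76% DMSO, were applied to CHO-K1 cells for 3hr at 37C before lysis.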
# [10] = qHTS assay to identify small molecule agonists of the hypoxia (HIF-1) signaling pathway (AID 1224846; active means well fitted activation curve with a large enough effect in the signal ratio in the repeat runs, not every such curve was filed as active; the % refers to the signal ratio)
# Summary of the method: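 HRE-bla ME-180 beta-lactamase reporter cells in medium with 0.5% dialyzed FBS, pre-incubated 5 h then exposed to compounds 17 h at 37C, 5% CO2; reporter induction read with CCF4-AM FRET substrate.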
# [11] = qHTS assay to identify small molecule agonists of H2AX - cell viability counter screen (AID 1224847; calls by dose curve; further: top concentration of the series differs between compounds; nearly all actives have a fitted effect of over 30% in size)
# Summary of the method: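 We seed wild-type CHO-K1 cells overnight, treat them for 3 hr at 37C with compounds in 15-concentration series, and quantify remaining viability by CellTiter-Glo luminescence.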
# [12] = qHTS RealTime-Glo MT Cell Viability Assay in HepG2 cells - 24 hour (AID 1224867); further: nearly all actives have a fitted effect of over 50% in size
# Summary of the method: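 Real-time, nonlytic viability: 600 HepG2 cells/well mixed with NanoLuc enzyme plus prosubstrate; 5 h settle, compound (DMSO) added by pintool; luminescence monitored over 40 h at 37 C.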
# [13] = qHTS RealTime-Glo MT Cell Viability Assay in HEK293 cells - 32 hour (AID 1224868); further: top concentration of the series differs between compounds; nearly all actives have a fitted effect of over 50% in size
# Summary of the method: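 Cells + reagent dispensed (600 cells/well, HEK293) → 5 h at 37 C/5% CO2 → 23 nL compound in DMSO pinned → 40 h at 37 C → luminescence read at 0, 8, 16, 24, 32, 40 h.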
# [14] = A CellTox Green Cytotoxicity Assay to monitor cytotoxicity in HEK293 cells - 0 hour (AID 1224869); further: nearly all actives have a fitted effect of over 50% in size
# Summary of the method: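 HEK293 cells, 600/well, were preincubated 5 hours and then exposed to compounds at 37 C for up to 40 hours. A cell-impermeant cyanine dye staining dead-cell DNA was read by fluorescence at 0, 8, 16, 24, 32 and 40 h time points.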
# [15] = qHTS RealTime-Glo MT Cell Viability Assay in HepG2 cells - 40 hour (AID 1224870); further: nearly all actives have a fitted effect of over 50% in size; further: potency means the concentration at half of the fitted maximal effect
# Summary of the method: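 Real-time viability: cells seeded at 600 per well together with NanoLuc and cell-permeant prosubstrate, compounds added after 5 h incubation. Luminescence tracked at 0, 8, 16, 24, 32 and 40 h of exposure.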
# [16] = target: Nuclear receptor subfamily 1 group I member 3 (Homo sapiens) (UniProt Q14994); experiment: qHTS assay to identify small molecule agonists of the constitutive androstane receptor (CAR) signaling pathway (AID 1224839); further: nearly all actives have a fitted effect of over 15% in size
# Summary of the method: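 A 15-concentration quantitative screen uses HepG2 cells co-transfected stably with human CAR and CYP2B6-2.2kb reporter. Treatment lasts 24 h with 0.75 uM PK11195 final present; ONE-Glo luminescence is the signal.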
# [17] = qHTS assay to identify small molecule antagonists of the estrogen related receptor signaling pathway with the pleiotropic PPARgamma coactivator (PGC) from Tox21 10K library (AID 1224841; call rule not given here)
# Summary of the method: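 PGC/ERR cell line, 2,000 cells/well, pre-incubated 6 hours at 37 C, then exposed to compounds for 18 hours at 37 C; luciferase read with One-Glo luminescence after 30 min at room temperature.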
# [18] = qHTS assay to identify small molecule agonists of the estrogen related receptor signaling pathway with the pleiotropic PPARgamma coactivator (PGC) from Tox21 10K library (AID 1224842); further: nearly all actives have a fitted effect of over 15% in size
# Summary of the method: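 Luminescence from One-Glo (30 min, room temperature) measured after PGC/ERR cells had 18 h at 37 C with pinned compound (23 nL in DMSO). Cells had been seeded at 2,000 per well and pre-incubated 6 h.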
# [19] = qHTS assay to identify small molecule antagonists of the estrogen related receptor (ERR) signaling pathway from Tox21 library (AID 1224848); further: nearly all actives have a fitted effect of over 50% in size
# Summary of the method: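 Antagonist-mode screen of the Tox21 10K library in an NTP-provided ERR reporter cell line; 18 h compound exposure at 37 C, luminescence measured with ONE-Glo.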
# [20] = qHTS assay to identify small molecule agonists of the estrogen related receptor (ERR) signaling pathway from Tox21 library (AID 1224849; calls by dose curve; further: nearly all actives have a fitted effect of over 15% in size); conditions: ERR reporter cell line, ONE-Glo luciferase, 18 h; at 92.4 µM (top of the series) unless noted
# Summary of the method: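 ERR reporter cells (NTP line) pre-incubated 6 hours at 37 C, then exposed to compounds for 18 hours at 37 C. ONE-Glo luciferase luminescence was read after 30 minutes at room temperature.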
Compound,Potency [1],Potency [2],Potency [3],Potency [4],Potency [5],Potency [6],Potency [7],Potency [8],outcome [9],outcome [10],Potency [11],Potency [12],Potency [13],outcome [14],Potency [15],Potency [16],Potency [17],Potency [18],Potency [19],"activity change, positive = activation [20]"
CCOC(=O)NC(C)(C)Cc1ccc(Cl)cc1,inactive,inactive,inactive,inactive,inactive,inactive,inactive,inactive,inactive,inactive,inactive,inactive,inactive,inactive,inactive,,,,,
CC(C)N(Cc1ccccc1)C(=O)C(C)(C)C,inactive,inactive,inactive,inactive,inactive,inactive,inactive,inactive,inactive,inactive,,inactive,inactive,inactive,inactive,,,,,
O=C(Cl)c1ccccc1,inactive,inactive,inactive,inactive,,inactive,inactive,inactive,inactive,inactive,inactive,inactive,inactive,inactive,inactive,inactive,inactive,inactive,inactive,7.58%
CCCOC(=O)c1cncn1C(C)c1ccccc1 (centres undefined),inactive,inactive,inactive,inactive,inactive,inactive,inactive,inactive,inactive,inactive,inactive,inactive,inactive,inactive,inactive,,inactive,inactive,inactive,0.709% [at 42.5 µM]
COP(=O)(O)OC,inactive,inactive,inactive,inactive,inactive,,inactive,inactive,inactive,inactive,inactive,inactive,inactive,inactive,inactive,inactive,,,,
Cc1ccc(S(=O)(=O)N[C@@H](CCCCN)C(=O)CCl)cc1,inactive,inactive,inactive,inactive,,inactive,inactive,inactive,inactive,inactive,inactive,inactive,inactive,inactive,inactive,inactive,inactive,inactive,inactive,0.318% [at 42.5 µM]
CCC(=O)OC1(c2ccccc2)CCN(C)CC1,inactive,inactive,inactive,inactive,inactive,,inactive,inactive,,,inactive,inactive,inactive,inactive,inactive,inactive,,,,
CCCC(C)(COC(N)=O)COC(N)=O,inactive,inactive,inactive,inactive,inactive,,inactive,inactive,,inactive,inactive,inactive,inactive,inactive,inactive,inactive,inactive,inactive,inactive,0.442%
O=C(O)C(Br)(Br)Br,inactive,inactive,inactive,inactive,inactive,,inactive,,inactive,inactive,inactive,inactive,inactive,inactive,49 µM (active),inactive,inactive,inactive,inactive,0.595%
CC1=C2[C@H]3OC(=O)[C@@H](C)[C@@H]3CC[C@@]2(C)C=CC1=O,inactive,inactive,inactive,inactive,inactive,inactive,,inactive,inactive,inactive,inactive,inactive,inactive,inactive,inactive,,inactive,inactive,inactive,5.47% [at 42.5 µM]
C=C1C[C@@H]2[C@H](CC[C@]3(C)C(=O)CC[C@@H]23)[C@@]2(C)C=CC(=O)C=C12,inactive,inactive,inactive,inactive,inactive,inactive,inactive,inactive,inactive,inactive,inactive,inactive,inactive,inactive,inactive,,inactive,inactive,,-24.3% [at 42.5 µM]
Cc1cccc2sc3nncn3c12,inactive,inactive,inactive,inactive,inactive,inactive,inactive,inactive,inactive,inactive,inactive,inactive,inactive,inactive,inactive,,,,,
CS(=O)(=O)Cl,inactive,inactive,inactive,inactive,inactive,,inactive,inactive,inactive,inactive,inactive,inactive,inactive,inactive,inactive,inactive,,,,
CCNc1nc(Cl)nc(NC(C)(C)C)n1,inactive,inactive,inactive,inactive,inactive,inactive,,inactive,inactive,,inactive,inactive,inactive,inactive,inactive,,,,,
